{"source": "PubChem BioAssay AID1117319", "about": "(Southern Research Institute, 2015)", "note": "Values joined by “and” are separate entries in the source; they are usually repeats but may differ in a detail not shown here. Equal values may be shown once. The whole screen tested about 260,000 compounds, of which about 1,500 (0.58%) were called active. Inconclusive results (about 5%) are left out. A selection follows. Entries with a potency or affinity are not part of this list. Values without a mark were called inactive.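 The calls were made as follows: active = inhibition above a set limit at one or more doses, reproduced on every date tested; inconclusive = results disagree between test dates, or hit never tested in dose response; inactive = the rest.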"}
{"target": "Virion infectivity factor (Human immunodeficiency virus type 1 group M subtype B (isolate BH10)) + Virion infectivity factor (Human immunodeficiency virus type 1 group M subtype B (isolate BRU/LAI)) + Virion infectivity factor (Human immunodeficiency virus type 1 group M subtype B (isolate PCV12)) + Virion infectivity factor (Human immunodeficiency virus type 1 group M subtype B (isolate HXB2)) + DNA dC->dU-editing enzyme APOBEC-3G (Homo sapiens) (UniProt P69720+P69721+P69722+P69723+Q9HC16)", "assay": "inhibitors of Vif binding to APOBEC3G peptide, primary screen, biochemical, TR-FRET, GST-Vif 1-94, biotin-A3G peptide, dose response retest (AID 1117319);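 also: Vif residues 1-94 fused to GST binding biotinylated APOBEC3G peptide 110-148; 0% = full assay without inhibitor and 100% = GST in place of GST-Vif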", "conditions": "hits give high values"}
{"smiles": "CC[n+]1c(/C=C/C=C/N(C(C)=O)c2ccccc2)sc2ccccc21", "inhibition": "8.36%"}
{"smiles": "CCN1/C(=C/C(C)=C/c2sc3ccccc3[n+]2CC)Sc2ccccc21", "inhibition": "-17.9%"}
{"smiles": "CCN(CC)CCN=C1CCCc2ccccc2N1", "inhibition": "0.69%"}
{"smiles": "O=C(Nc1cccc(S(=O)(=O)N2CCOCC2)c1)c1cc2ccccc2o1", "inhibition": "-1.28%"}
{"smiles": "CC(=O)Oc1ccc(/C=N/NS(=O)(=O)c2ccccc2)cc1", "inhibition": "-10.3%"}
{"smiles": "Cc1ccc(S(=O)(=O)c2c(N)n(Cc3ccco3)c3nc4ccccc4nc23)cc1", "inhibition": "2.43%"}
{"smiles": "Cc1ccc(S(=O)(=O)c2c(N)n(Cc3ccco3)c3nc4ccccc4nc23)cc1C", "inhibition": "5.39%"}
{"smiles": "Cc1ccn2c(/C=N/OCc3ccc(F)cc3)c(-c3ccc(Cl)cc3)nc2c1", "inhibition": "-1.15%"}
{"smiles": "CCCCN(CCCC)CC1OCc2ccccc2CO1", "inhibition": "-2.33%"}
{"smiles": "COc1ccc(-c2nn(-c3ccccc3)cc2CNC[C@H]2O[C@@H](n3cnc(C(N)=O)n3)[C@H](O)[C@@H]2O)cc1", "inhibition": "12.8%"}
{"smiles": "CCC(C)Nc1nc(C)nc2c1oc1ccccc12", "note": "(stereo unspecified)", "inhibition": "-0.82%"}
{"smiles": "CC(=O)c1sc(=S)n(Cc2ccccc2)c1C", "inhibition": "-9.02%"}
{"smiles": "COc1cc2c(cc1OC)C(Cc1ccc(O)cc1)NCC2", "note": "(stereo unspecified)", "inhibition": "16.4%"}
{"smiles": "COc1cc2c(cc1O)C(Cc1ccc(O)cc1)NCC2", "note": "(stereo unspecified)", "inhibition": "-2.34%"}
{"smiles": "CC(Oc1ccccc1F)c1nnc(SCC(=O)NCc2ccc3c(c2)OCO3)o1", "note": "(stereo unspecified)", "inhibition": "-7.49%"}
{"smiles": "COc1ccc(-n2cc(-c3ccc(Cl)cc3)[nH]c2=S)cc1", "inhibition": "-54.3%"}
{"smiles": "O=C(c1ccc(Cl)cc1)C1CCCN(Cc2cccn2-c2ccccn2)C1", "note": "(stereo unspecified)", "inhibition": "-9.46%"}
{"smiles": "CCOc1cc(C(=S)N2CCOCC2)ccc1OC(=O)c1ccc(C)cc1", "inhibition": "4.9%"}
{"smiles": "N#C/C(=C(/O)COc1ccc(Cl)cc1)c1nc2ccccc2s1", "inhibition": "5.6%"}
{"smiles": "CCC(c1ccccc1)C(CC)c1cc(O)c(O)c(O)c1", "note": "(stereo unspecified)", "inhibition": "27.3%"}
{"smiles": "CNC[C@H](O)c1cccc(O)c1", "inhibition": "-0.43%"}
{"smiles": "CCC(NC(C)C)C(O)c1ccc(O)c(O)c1", "note": "(stereo unspecified)", "inhibition": "-1.98%"}
{"smiles": "CC(C)NCC(O)c1ccc(NS(C)(=O)=O)cc1", "note": "(stereo unspecified)", "inhibition": "4.04%"}
{"smiles": "COc1ccc([C@H](C)NC[C@H](O)c2ccc(O)c(NC=O)c2)cc1", "inhibition": "26%"}
{"smiles": "CC(C)NCC(O)c1cc(O)cc(O)c1", "note": "(stereo unspecified)", "inhibition": "5.35%"}
{"smiles": "CN1/C(=C\\C(=O)COC(=O)c2ccccc2O)C(C)(C)c2ccccc21", "inhibition": "-8.33%"}
{"smiles": "Cc1occc1-c1nnc(SCC(=O)Nc2ccccc2)n1C", "inhibition": "1.99%"}
{"smiles": "Oc1cccc(/C=N/N2CCN(c3ccccn3)CC2)c1", "inhibition": "3.52%"}
{"smiles": "CCN(CC)S(=O)(=O)c1cccc(-c2nn(-c3ccccc3)cc2/C=C(\\C#N)C(=O)NCc2ccco2)c1", "inhibition": "-3.43%"}
{"smiles": "CCOc1ccc(CCNC(=O)C2CCN(S(=O)(=O)N3CCC(C)CC3)CC2)cc1OCC", "inhibition": "-6.54%"}
{"smiles": "CCOc1ccc(CCNC(=O)C2CC=CCC2C(=O)OC(C)C)cc1OCC", "note": "(stereo unspecified)", "inhibition": "0.89%"}
{"smiles": "CCOC(=O)c1[nH]c2cc(OC)c(OC)cc2c1NC(=O)CN1CCN(c2ccc(OC)cc2)C(C)C1", "note": "(stereo unspecified)", "inhibition": "23%"}
{"smiles": "Cc1cc(C(=O)N/N=C/c2ccc(-c3cccc(Cl)c3)o2)n[nH]1", "inhibition": "-2.03%"}
{"smiles": "Cc1ccc(-c2cc(N)n(-c3ccc(C)cc3)n2)cc1", "inhibition": "-11.3%"}
{"smiles": "Cc1ccc(-c2cc(N)n(-c3ccccc3)n2)cc1", "inhibition": "-2.7%"}
{"smiles": "CCOC(=O)c1ccc(N2C(=O)C3CC=C(C)CC3C2=O)cc1", "note": "(stereo unspecified)", "inhibition": "24.6%"}
{"smiles": "O=C(N/N=C\\c1cccnc1)c1ccccc1O", "inhibition": "-5.54%"}
{"smiles": "Cc1ncc(CO)c(/C=N/NC(=O)c2cc(Br)ccc2O)c1O", "inhibition": "11%"}
{"smiles": "COc1ccc(C(=O)N/N=C/c2c(CO)cnc(C)c2O)cc1", "inhibition": "8.42%"}
{"smiles": "O=C(N/N=C/c1cccnc1)c1ccccc1", "inhibition": "-11.7%"}
{"smiles": "Cc1ccc(NC2=NCCCCC2)cc1", "inhibition": "0.64%"}
{"smiles": "CCN(CC)C(=O)[C@H]1C[C@H](CC(=O)NC(C)(C)C)C(=O)N2CCc3c([nH]c4ccc(Cl)cc34)[C@]12C", "inhibition": "-8.68%"}
{"smiles": "CNC(=O)CN(C1CCCCC1)S(=O)(=O)c1ccc(F)cc1", "inhibition": "-2.39%"}
{"smiles": "Cn1cccc1Cc1nnc(SCC(=O)NCc2ccco2)n1CCc1ccccc1", "inhibition": "1.07%"}
{"smiles": "CC1C/C(=C/c2cccn2C)C(=O)/C(=C/c2cccn2C)C1", "note": "(stereo unspecified)", "inhibition": "32.9%"}
{"smiles": "Cn1cccc1/C=C1\\CC(C(C)(C)C)C/C(=C\\c2cccn2C)C1=O", "note": "(stereo unspecified)", "inhibition": "1.11%"}
{"smiles": "O=C1/C(=C/c2ccccc2)SC(=S)N1N1C(=O)C2CC2C1=O", "note": "(stereo unspecified)", "inhibition": "-1.11%"}
{"smiles": "CC(C)Cc1nnc(NC(=O)c2cccc(S(=O)(=O)N3CCN(C)CC3)c2)s1", "inhibition": "3.22%"}
{"smiles": "O=C(/C=C/c1ccccc1[N+](=O)[O-])OCC(=O)c1ccccc1", "inhibition": "-4.21%"}
{"smiles": "Cc1ccc(C(=O)CSc2nc3cccnc3n2C)cc1", "inhibition": "6.72%"}
{"smiles": "O=C(COc1cc(Cl)c(Cl)cc1Cl)NCCN1CCOCC1", "inhibition": "8.15%"}
{"smiles": "Cc1nnc(NC(=O)CCC(=O)NCc2ccco2)s1", "inhibition": "6.21%"}
{"smiles": "NC(=O)COC(=O)c1ccc(C(=O)C(=O)c2ccccc2)cc1", "inhibition": "4.49%"}
{"smiles": "NC(=O)COC(=O)c1ccc(-c2ccccc2)cc1", "inhibition": "-9.63%"}
{"smiles": "O=C(CSC(=S)N1CCOCC1)Nc1ncc2c(n1)CCCC2=O", "inhibition": "1.41%"}
{"smiles": "O=C(NCC(O)c1ccccc1)c1cccs1", "note": "(stereo unspecified)", "inhibition": "-7.1%"}
{"smiles": "Cc1sc(NC(=O)c2ccco2)c(CN2CCN(c3ccccn3)CC2)c1C", "inhibition": "17.2%"}
{"smiles": "NC(=O)N/N=C/c1ccc(-c2ccc([N+](=O)[O-])cc2)o1", "inhibition": "0.97%"}
{"smiles": "O=C(O)c1cc(-c2ccc(/C=N/Nc3ccc([N+](=O)[O-])cn3)o2)ccc1Cl", "inhibition": "5.44%"}
{"smiles": "O=C(CCNC(=O)c1ccc([N+](=O)[O-])cc1)Nc1cc(Cl)ccc1N1CCOCC1", "inhibition": "-3.46%"}
{"smiles": "CCCCC(=O)NC(=S)Nc1cc(C(=O)O)ccc1OC", "inhibition": "6.07%"}
{"smiles": "CC(=O)NC(=S)Nc1cc(C(=O)O)ccc1Cl", "inhibition": "-3.72%"}
{"smiles": "CCCCC(c1nnnn1CCOC)N1CCN(C(=O)c2ccco2)CC1", "note": "(stereo unspecified)", "inhibition": "32.8% and -5.2%"}
{"smiles": "Cc1ccc(CN(C)C(=O)CN2C(=O)NC3(CCCc4ccccc43)C2=O)c(C)c1", "note": "(stereo unspecified)", "inhibition": "-3.76%"}
{"smiles": "CN(C)C(=O)CSc1nnc(Cc2ccccc2)n1Cc1ccco1", "inhibition": "7.45%"}
{"smiles": "O=C(Nc1cccc(-c2nnn(CC(=O)N3CCc4ccccc4C3)n2)c1)C1CCC1", "inhibition": "-4.46%"}
{"smiles": "CC(C)CC(=O)Nc1ccccc1-c1nnn(CC(=O)N2CCc3ccccc3C2)n1", "inhibition": "10.6%"}
{"smiles": "CC(=O)NCCOc1cccc2ccccc12", "inhibition": "4.94%"}
{"smiles": "CC(=O)NN1C(=O)/C(=C\\c2ccccc2)SC1=S", "inhibition": "1.87%"}
{"smiles": "CC(=O)NN1C(=O)/C(=C\\c2ccc(C)cc2)SC1=S", "inhibition": "-1.41%"}
{"smiles": "CC(=O)NN1C(=O)/C(=C/c2ccc(C(C)C)cc2)SC1=S", "inhibition": "-3.47%"}
{"smiles": "CC(=O)NN1C(=O)/C(=C\\c2ccc(Cl)cc2)SC1=S", "inhibition": "7.42%"}
{"smiles": "O=C(c1nc(-c2ccccc2)n(-c2ccccc2)n1)N1CCCCCC1", "inhibition": "2.5%"}
{"smiles": "O=C(NNC(=O)c1cc(Cl)ccc1O)c1cccc(S(=O)(=O)N2CCOCC2)c1", "inhibition": "4.69%"}
{"smiles": "COc1cccc(C(=O)NCc2ccc(N3CCN(C(=O)OC(C)(C)C)CC3)cc2)c1", "inhibition": "4.61%"}
{"smiles": "CCN(CC)c1ccc(C(=O)Nn2cnc3ccccc3c2=O)cc1", "inhibition": "-13%"}
{"smiles": "CCNc1nc(-c2cc(C)n(Cc3ccco3)c2C)cs1", "inhibition": "8.76%"}
{"smiles": "Cc1cc(-c2csc(N)n2)c(C)n1Cc1ccco1", "inhibition": "20.6%"}
{"smiles": "Cc1ccccc1NS(=O)(=O)c1cc(C(=O)NCCSC2CCCCC2)ccc1C", "inhibition": "4.25%"}
{"smiles": "CCCCCCCCn1c2c(c(=N)c3ccccc31)CCC2", "inhibition": "1.93%"}
{"smiles": "Cc1cc(C)c2c(=O)[nH]c(=O)n(Cc3ccccc3)c2n1", "inhibition": "11.8%"}
{"smiles": "O=C1CN(/N=C/c2ccc([N+](=O)[O-])o2)C(=O)N1", "inhibition": "6.04%"}
{"smiles": "O=C1NC(=S)S/C1=C\\c1cccc([N+](=O)[O-])c1", "inhibition": "0.14%"}
{"smiles": "CCC1(C)Cc2ccccc2-c2nc(NCCCO)n(-c3ccccc3)c(=O)c21", "note": "(stereo unspecified)", "inhibition": "-4.2%"}
{"smiles": "CC(C)COC(=O)Nc1nnc(SCCOc2ccccc2)s1", "inhibition": "-6.77%"}
{"smiles": "O=C(c1cc2c(s1)-c1ccccc1OC2)N1CCN(c2ccccn2)CC1", "inhibition": "-16.4%"}
{"smiles": "CCOc1cc(C(=O)OCC(=O)Nc2cc(C)on2)cc(OCC)c1OCC", "inhibition": "-2.84%"}
{"smiles": "Clc1ccc(OCc2nn3c(-c4ccco4)nnc3s2)cc1", "inhibition": "2%"}
{"smiles": "Clc1ccc(OCc2nn3c(-c4ccccc4)nnc3s2)c(Cl)c1", "inhibition": "-0.95%"}
{"smiles": "COc1ccc(CN(C)C2CCCCC2)c(C)c1C", "inhibition": "-2.5%"}
{"smiles": "COc1ccccc1NC(=O)CSc1nnc(CC(=O)Nc2ccccc2C)n1C", "inhibition": "-12.1%"}
{"smiles": "CCOc1cccc(N2C(=O)CC(N3CCN(c4nc5ccccc5s4)CC3)C2=O)c1", "note": "(stereo unspecified)", "inhibition": "-1.33%"}
{"smiles": "Clc1cccc(/C=N\\Nc2nccs2)c1", "inhibition": "-1.1%"}
{"smiles": "O=C(N/N=C/c1ccc(O)c([N+](=O)[O-])c1)c1ccncc1", "inhibition": "-22.5%"}
{"smiles": "COc1ccc(C(=O)NCc2ccncc2)cc1OC", "inhibition": "24.8%"}
{"smiles": "O=C(O)c1cc(N=Nc2c(O)[nH]c3ccc([N+](=O)[O-])cc23)ccc1Cl", "inhibition": "10%"}
